Screening data deposited in PubChem BioAssay by several laboratories.
CYP2C19 act = increases human CYP2C19 enzyme activity | P33261 | recombinant CYP2C19, luciferin-H EGE luminescence; stronger effect = higher value; 0 = fully inhibited enzyme, 1 = untreated enzyme | activation factor at 5 µM | 96,000 tested, under 10 active | AID 1025;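 active means activation factor of at least 2 at 5 µM in the primary screen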;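 further: 0 = wells with 2.5 mM tranylcypromine and 1 = vehicle-only wells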
PostGolgi ctrl = yeast control strain growth, post-Golgi counter-screen. efflux-deficient yeast background strain, growth absorbance A615, 16 h. 98,000 compounds, 5% hits. inhibition, % at 10 µM
CYP2C19 inh = blocks human cytochrome P450 2C19 | CYP2C19 Supersomes, luciferin-H EGE luminescence, 30 min | inhibition, % at 5 µM | 96,000 compounds, 21% hits | P33261;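 active means CYP2C19 inhibition above a set limit at 5 µM in the primary screen, cut at about 50% in these data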;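 further: plate controls were negative control wells for no effect and 2.5 mM tranylcypromine positive control for full effect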
CYP2C9 inh = blocks human cytochrome P450 2C9. inhibition, % at 5 µM. CYP2C9 Supersomes, luciferin-H conversion, luminescence. P11712. 96,000 compounds, 20% hits;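 active means blocking of liver enzyme CYP2C9 beyond about 50% at 5 µM, limit read from the data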
Target sequence (P11712 whole entry, looked up): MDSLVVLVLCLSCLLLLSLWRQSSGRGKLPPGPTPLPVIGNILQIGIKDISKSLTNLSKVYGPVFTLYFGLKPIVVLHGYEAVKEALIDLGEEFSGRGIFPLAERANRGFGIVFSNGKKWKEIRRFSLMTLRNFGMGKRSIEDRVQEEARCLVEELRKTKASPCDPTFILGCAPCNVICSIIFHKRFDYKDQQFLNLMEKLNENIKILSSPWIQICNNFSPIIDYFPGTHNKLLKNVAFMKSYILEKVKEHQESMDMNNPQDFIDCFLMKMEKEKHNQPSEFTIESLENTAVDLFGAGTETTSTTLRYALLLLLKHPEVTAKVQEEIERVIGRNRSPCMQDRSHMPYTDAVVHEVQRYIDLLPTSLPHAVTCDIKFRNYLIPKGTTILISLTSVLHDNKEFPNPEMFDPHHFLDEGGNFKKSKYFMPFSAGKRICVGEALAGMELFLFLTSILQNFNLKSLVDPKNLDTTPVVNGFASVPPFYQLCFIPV
CYP2C9 act = increases human cytochrome P450 2C9 activity; P11712; recombinant CYP2C9, luciferin-H conversion, luminescence; stronger effect = higher value; factor 1 = untreated enzyme, 0 = blocked; activation factor at 5 µM; 96,000 compounds, 1.4% hits; AID 1024;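 active means activation factor of 2 or more for CYP2C9 at a 5 µM dose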;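 further: 0 = sulfaphenazole-blocked wells and 1 = vehicle-only wells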
PostGolgi yeast = growth inhibition of a yeast mutant, post-Golgi transport screen | post-Golgi transport phenotypic cell assay | inhibition, % at 10 µM | 98,000 compounds, 0.9% hits | AID 739;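 further: yeast cells grown in 1536-well plates; yeast grown about 18 h at 30C before absorbance read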
* = called active by the depositor; / = no result given. The list is not random: actives were taken first. Their share in the collection is about 32%. Unless noted, no stated cut-off is given here; in the data, active means inhibition above about 30%; inactive means the rest.

SMILES	CYP2C19 act	PostGolgi ctrl	CYP2C19 inh	CYP2C9 inh	CYP2C9 act	PostGolgi yeast
COc1cccc(NC(=O)c2ocnc2C)c1	0.8	13	25	8	0.9	4
COc1ccc(C(=O)Nc2cc3c(cc2C#N)OCO3)cc1S(=O)(=O)N1CCN(C)CC1	1	6	4	12	0.9	-7
CCn1cc(CNC(=O)CCSc2nc(-c3ccco3)cc(C(F)(F)F)n2)cn1	0.8	9	24	19	0.8	0
CCn1c(SCC(=O)c2ccc(CNC(C)=O)o2)nnc1-c1cccs1	0.6	4	39	1	1	-3
Cc1ccc(C)c(Nc2nc3nonc3nc2N2CCOCC2)c1	0.9	8	12	8	0.9	1
C/C(Cl)=C/CN1C(=O)C2C3C=CC(C3)C2C1=O (configuration not stated)	0.3	14	73*	29	0.7	2
Cn1c(Cc2ccccc2)nnc1SCC(=O)Nc1ccc2c(c1)OCCO2	0.3	-7	75*	74*	0.3	-5
CC(C)CCn1c(CN2CCN(C(=O)c3ccco3)CC2)nc2c1c(=O)n(C)c(=O)n2C	0.8	4	16	20	0.8	2
CCOC(=O)c1cnc(-n2nc(C)cc2C)nc1NC(C)c1ccccc1 (configuration not stated)	/	44*	/	/	/	8
COc1cc(NC(=O)C2CCCCC2)c(OC)cc1NC(=O)c1ccco1	0.4	-1	62*	47	0.5	-2
COC(=O)c1ccc(NC(=O)C2CCCN(S(=O)(=O)c3cnc[nH]3)C2)cc1 (configuration not stated)	0.2	1	79*	86*	0.1	3
Cc1ccc(C)c(N2CCN(C(=O)c3ccc(CS(=O)(=O)c4ccccc4C)o3)CC2)c1	0.7	38*	35	69*	0.3	5
COc1ccccc1N1CCN(CC(=O)Nc2cc(F)ccc2C)CC1	0.7	-1	33	38	0.6	-3
O=C1CCCc2c1[nH]c1ccccc21	1	6	-2	-119	2.2*	2
O=C(NC(=S)Nc1ccc(N2CCCCC2)cc1)c1cccs1	1	15	-4	-3	1	-3
NC(=O)CCCCC(=O)OCCCc1cccs1	0.9	4	9	4	1	2
O=C(CNS(=O)(=O)c1cccs1)N1CCc2ccccc2C1	0.5	10	53*	-13	1.1	4
CSc1ccccc1NC(=O)CN(c1cccc(C)c1)S(C)(=O)=O	0.5	5	51*	53*	0.5	6
NS(=O)(=O)c1ccc(CCNc2ncnc3c2c(-c2ccccc2)cn3-c2ccc(F)cc2)cc1	0.8	61*	23	57*	0.4	10
CC(=O)Nc1ccc(C(=O)N/N=C/c2ccccc2OC(=O)c2ccc(Cl)cc2)cc1	0.6	26	40	60*	0.4	-3
O=C1COc2ccccc2CN1	1	-7	-5	-4	1	1
COc1ccc(S(=O)(=O)N(CC(=O)Nc2ccc3c(c2)OCO3)c2ccccc2OC)cc1	0.9	15	6	72*	0.3	-1
COc1ccccc1-n1nnnc1SCC(=O)NC1CCCC1	0.9	42*	11	-126	2.3*	-2
O=C(NNc1cccc(Cl)n1)Nc1cccc(Cl)c1	0.3	-4	72*	17	0.8	5
COc1ccc(NC(=O)c2ccco2)cc1NC(=O)c1cccnc1	1	0	-2	8	0.9	-3
SMILES	CYP2C19 act	PostGolgi ctrl	CYP2C19 inh	CYP2C9 inh	CYP2C9 act	PostGolgi yeast
O=S(=O)(NC1CC1)c1ccc(S(=O)(=O)N2CCCC3(CCCCC3)C2)cc1	0.7	9	26	49	0.5	-9
CCOC(=O)c1c(NC(=O)CSc2nc3c(c(=O)n(C)c(=O)n3C)n2CC)sc(C)c1C	0.5	/	52*	90*	0.1	/
CCC(c1nnc(SCC(=O)Nc2nnc(-c3ccccc3)o2)n1Cc1ccccc1)N(C)C (configuration not stated)	1	-2	-3	-5	1.1	16
CCOC(=O)NCc1cc(-c2nn(C)c(=O)c3ccccc23)ccc1C	0.3	13	69*	78*	0.2	-1
O=C(CSc1nnnn1C1CCCC1)N1CCCc2ccccc21	0.1	-4	91*	-8	1.1	0
CCOC(=O)c1ccc2nc(NC(NC(C)=O)(C(=O)OC)C(F)(F)F)sc2c1 (configuration not stated)	0.6	14	40	22	0.8	0
COC(=O)c1cc(Br)c(=O)n(Cc2ccc(OC)c(OC)c2)c1	0.5	16	46	51*	0.5	10
COc1cccc(-c2nc(CS(=O)CC(=O)NCc3ccccc3)c(C)o2)c1 (configuration not stated)	0.5	5	54*	58*	0.4	8
CCN1CCN(c2nc3c(C)cccn3c(=O)c2/C=C(\C#N)S(=O)(=O)c2ccc(C)cc2)CC1	0.7	6	33	89*	0.1	-3
CCOc1ccc(NC(=O)CN2CCN(CC(=O)c3ccc(OC)c(OC)c3)CC2)cc1	0.9	1	11	10	0.9	-4
CCOCCCNC(=O)CCCOc1ccccc1	0.9	10	8	-1	1	11
CCC(=O)Nc1cccc(NC(=O)COc2ccc(OC)cc2)c1	0.6	5	36	-51	1.5	0
COc1ccc(OC)c(NC(=O)c2nnn(CCc3ccccc3)c2N)c1	1.1	9	-5	15	0.9	-3
O=C(NCCc1ccc(Cl)cc1)C1CCN(S(=O)(=O)N2CCCC2)CC1	0.9	-5	14	43	0.6	2
CCOC(=O)C(c1ccccc1)N1CCN(c2ccc(OC)cc2)CC1 (configuration not stated)	0.7	0	25	41	0.6	3
Nc1sc2c(c1C(=O)NC1CCS(=O)(=O)C1)CCC2 (configuration not stated)	1	7	5	36	0.6	8
COc1ccc(-n2cnnc2SCc2csc(-c3ccccc3)n2)cc1	0.3	3	75*	27	0.7	-2
COc1ccc(N(CC(O)Cn2nnc3ccccc32)S(=O)(=O)c2ccc(C)cc2)cc1 (configuration not stated)	0.1	-1	86*	69*	0.3	-7
CCOc1ccc(C(C)=O)cc1CSc1nnc(-c2cccs2)n1CC1CCCO1 (configuration not stated)	0.1	12	90*	82*	0.2	-7
CCOC(=O)c1ccc(CSc2nncn2N)o1	1.1	-4	-5	0	1	-8
COc1ccc(NC(=O)c2cccnc2C(=O)O)c(OC)c1	1.1	4	-12	-4	1	16
